# A selection: hits, their analogues and other compounds. The true share with any hit is near 1.3%.
# KCNH2 3.1 inh = KCNH2 3.1 (human) potassium channel inhibition. AID 720553. 340,000 compounds, 0.95% hits. activity change, % (tested at about 1.8 µM). U2OS KCNH2 3.1, thallium flux FluxOr; stronger effect = lower value;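 active = maximum activity change below -70%; inconclusive = maximum activity change from -70% to -50%; inactive = maximum activity change above -50%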;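 also: thallium influx rate constant from kinetic fluorescence after stimulation buffer; % is scaled to controls: 0 for no effect and ±100 for the full control effect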
#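 U2OS cells transduced with KCNH2 3.1 mutant virus (1.77 x 10^8 /mL, 4 h), plated overnight at 37 C, loaded 45 min with FluxOr dye plus Red40 quencher. Thallium flux rate constant from kinetic reads after stimulation buffer, normalised to controls.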
# KCNH2 WT inh = KCNH2 (human, wildtype) channel inhibition; Q12809; 340,000 compounds, 0.37% hits; AID 720551; activity change, % at 1.84 µM; U2OS, BacMam KCNH2, thallium flux FluxOr; stronger effect = lower value;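 active = maximum activity change below -70%; inconclusive = maximum activity change between -70% and -50%; inactive = maximum activity change above -50%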; also: % is scaled to controls: 0 for no effect and ±100 for the full control effect
#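 U2OS cells transduced with wild-type KCNH2 virus are loaded with FluxOr dye for 45 min, and thallium flux is measured in kinetic reads before and after stimulation buffer. Rate constants are normalized to DMSO controls.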
# TRPV1 potentiator = enhances activation of the human vanilloid receptor TRPV1; 320,000 compounds, 0.02% hits; TRPV1-expressing cells, Fluo-8 calcium influx, capsaicin EC20 potentiation; Q8NER1; potentiation, % at 8.33 µM; AID 540277; in the data active = potentiation above about 80%; inconclusive = between about 30% and that limit; also: 0% is about no effect
#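 Fluo-8 calcium influx in TRPV1-expressing cells, kinetic read (ex 480/em 520 nm). Compound added and read 3 min for agonist activity, followed by capsaicin at EC20 final and 2 min further read for enhancement.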
# TRPV1 ag = agonists of human vanilloid receptor 1 (TRPV1); AID 540275; Q8NER1; TRPV1-expressing cells, Fluo-8 calcium influx, agonist mode; activation, % at 8.33 µM; 320,000 compounds, 0.19% hits; in the data active = activation above about 80%; inconclusive = between about 30% and that limit; also: 0% is about no effect
#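 Fluo-8 calcium influx in TRPV1-expressing cells, kinetic read (ex 480/em 520 nm). Compound added and read 3 min for agonist activity, followed by capsaicin at EC20 final and 2 min further read for enhancement.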
# Active calls of the source: *; ? = inconclusive; . = not tested or not shown.
SMILES,KCNH2 3.1 inh,KCNH2 WT inh,TRPV1 potentiator,TRPV1 ag
OC(CSc1ccccc1)CN1CCN(c2ccc(Cl)cc2)CC1 (stereo unspecified),-86*,-32,.,.
Cc1cccc(-c2cc3c(nn2)-c2ccccc2C3=O)c1,5,-8,5,4
CC(NC(=O)c1cc2c(=O)n(C)c3ccccc3c2n1C)c1ccc2c(c1)OCCO2 (stereo unspecified),-27,-125*,.,.
CCOc1ccc(-c2c(C)sc3nc[nH]c(=O)c23)cc1,-4,1,7,2
O=C(CCS(=O)(=O)c1ccccc1)N(Cc1cccnc1)c1nc2c(Cl)cccc2s1,.,.,1,-2
O=C(Nc1ccc(Br)cc1)/C(=C/c1cccc([N+](=O)[O-])c1)NC(=O)C1CCCCC1,-90*,-97*,6,2
OC(COCc1cccs1)CN1CCN(c2ccccc2Cl)CC1 (stereo unspecified),-83*,7,-1,1
COc1cccc(C(=O)N2CCCc3ccccc32)c1OC,3,-9,.,.
O=C(c1ccco1)N1CCN(Cc2ccc(Cl)cc2)CC1,31,-10,.,.
COc1ccc(C(C)=O)cc1CSc1nnc(Nc2ccccc2C)s1,-117*,17,11,2
CO/N=C/c1ccc(N2CCN(C(=O)c3ccc(C)cc3)CC2)c([N+](=O)[O-])c1,-98*,-10,3,3
COc1ccc(S(=O)(=O)N2CCN(C(=O)C3CC(=O)N(c4ccccc4F)C3)CC2)cc1OC (stereo unspecified),7,-14,.,.
CCC1CC(=O)CCN1S(=O)(=O)c1ccc(C)cc1 (stereo unspecified),-1,-18,.,.
Cc1ccc(CCNC(=O)Cn2ncc3c([nH]c4ccccc43)c2=O)cc1,1,-7,-33,?
Cc1cnc2c(c1)C(=O)c1ccccc1-2,-111*,1,-11,-3
O=C(/C=C/c1ccc(Cl)cc1Cl)N1CCN(c2ccccc2[N+](=O)[O-])CC1,-95*,?,-21,15
CC(C(=O)Nc1cccc([N+](=O)[O-])c1)N1CCN(C/C=C/c2ccccc2)CC1 (stereo unspecified),-85*,9,3,6
Cc1ccc(C(C)C)c(OC(=O)/C=C/c2ccccc2)c1,-91*,-12,.,.
Cc1ccc2c(CN3CCN(Cc4ccccc4)CC3)cc(=O)oc2c1,-108*,-86*,11,6
COC(=O)C(C(C)C)N(Cc1cc(OC)cc(OC)c1)S(=O)(=O)CCl (stereo unspecified),11,-1,.,.
C=CCn1c(SCC(=O)N(CC)C2CCS(=O)(=O)C2)nc2cc(C(=O)O)ccc2c1=O (stereo unspecified),-2,-11,4,-5
CCN1CCN(c2ccc(S(=O)(=O)N3CCCCC3)cc2NC(=O)COc2cc(C)ccc2Cl)CC1,-83*,4,-5,17
COc1ccccc1C(=O)Nc1ccc(-c2nnc(SCC(=O)O)n2C)cc1,0,13,-28,0
Cc1cccc(NC(=S)NC2CCCC2)n1,-11,.,8,4
CN(CC1CCCN(CCc2ccc(Cl)cc2)C1)C(=O)c1ccco1 (stereo unspecified),-79*,-37,.,.
SMILES,KCNH2 3.1 inh,KCNH2 WT inh,TRPV1 potentiator,TRPV1 ag
CCOC(=O)C1(CCOc2ccccc2)CCN(Cc2ccc(OCC)c(CO)c2)CC1,-108*,-87*,.,.
O=C(COC(=O)C1CC2CCCC(C1)C2=O)NC1CCCCC1 (stereo unspecified),13,-1,1,1
COc1ccc(S(=O)(=O)N2CCC(n3cnc4cc(C(F)(F)F)ccc43)CC2)cc1,-86*,-87*,-6,30
O=c1c2ccccc2[nH]c2ccc(F)cc12,8,-15,-5,0
COCC(=O)N1CCC(Oc2ccc(C(=O)NCCCC3CCCC3)cc2)CC1,.,-12,5,0
CCN(CCCNC(=O)Cn1ncc2c(=O)oc3ccccc3c21)c1cccc(C)c1,-180*,-165*,.,.
N=c1ccn2c(n1)OC1C(O)[C@@H](CO)O[C@H]12 (stereo partly specified),.,.,19,3
O=C(CN1CCN(Cc2ccccc2)CC1)Nc1ccc([N+](=O)[O-])cc1C(=O)Nc1ccccc1F,-103*,-82*,-4,0
CCn1ncc(Cl)c1C(=O)Nc1ccc2c(c1)CCC2,.,.,-18,?
CC(C)(C)OC(=O)[C@H](Cc1ccccc1)NC(=O)c1nc[nH]c1C(=O)NCc1ccccc1,-107*,0,-8,?
Cc1cc(C)c(NC(=O)COC(=O)c2ccncc2)c(C)c1,-21,-2,.,.
O=S(=O)(Cc1ccccc1)C(CCCc1ccccc1)S(=O)(=O)Cc1ccccc1,-10,1,.,.
COc1ccc(CCNC(=O)c2cccc(S(=O)(=O)N3CCCCCC3)c2)cc1,-19,.,-3,7
CCc1ccc(-n2cnc3cc(C(=O)NCC(OC)OC)ccc32)cc1,12,8,-16,7
O=[N+]([O-])c1ccc(CSc2nnc3ccccn23)cc1,-4,4,-7,4
O=C(NCCS(=O)(=O)c1ccc(Cl)cc1)c1ccc(F)cc1,7,1,-21,?
CCOc1ccc(NC(=O)CC2C(=O)N(CC)C(=S)N2CCN2CCOCC2)cc1 (stereo unspecified),-88*,0,-9,6
Cc1ccc(OC(C)C(=O)Nc2ccc(Cl)cn2)c([N+](=O)[O-])n1 (stereo unspecified),2,-4,.,.
COc1ccc(CNC(=O)COC(=O)CCC2CCCCC2)cc1,4,-13,-6,?
COC(=O)C[C@H](NC(=O)Cn1cnc(C(=O)Nc2ccc(C)c(C)c2)n1)C(=O)OC,13,-4,.,.
O=Cc1cc(Cl)ccc1OCCN1CCC(Cc2ccccc2)CC1,-105*,?,9,-1
CCN(CC)S(=O)(=O)c1cccc(C(=O)N[C@H](C(=O)NCc2ccccc2F)C(C)C)c1,3,-7,?,1
COc1cc(C(=O)N/N=C/c2ccc(OC)c(CN3CCN(c4ccc(F)cc4)CC3)c2)ccc1O,-105*,.,-1,5
COc1ccc(NC(=O)c2cccc(S(=O)(=O)N3CCN(C)CC3)c2)c(OC)c1,4,-9,8,2
Oc1ccccc1N=Cc1c(O)ccc2ccccc12,5,-31,-6,97*
C[N+](C)(C)CC(O)CC(=O)O (stereo unspecified),14,-295*,-5,1
COc1cc(OC)c(OC)cc1CN1CCCC(C(=O)c2sccc2C)C1 (stereo unspecified),-16,61,2,-5
CCc1cccc2c1Sc1ccccc1CC2N1CCNCC1 (stereo unspecified),-77*,2,.,.
Clc1ccccc1OCCN1CCC(Cc2ccccc2)CC1,-24,16,6,1
Cc1ccc(S(=O)(=O)N2CCOCC2)cc1NC(=O)CSc1nc2ccccc2c(=O)n1Cc1ccccc1,?,-20,-10,5

# Compound activity from PubChem.
